Results filed as inconclusive are left out. Calls of active or inactive are those of the source. How the source made its calls, unless noted: active means hit-call score of the fitted dose curve at least 0.9, where 1 is the maximum; inactive means score below 0.9.
Tests used:
[1] = ACEA_ER_80hr: ACEA Biosciences xCELLigence Real-Time Cell Analysis on Estrogen Receptor Agonism for Proliferation (AID 2282667; active means hit-call score of the fitted dose curve at least 0.9, where 1 is the maximum); conditions: T47D proliferation, impedance (xCELLigence), 80 h
Outline: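 Real-time impedance growth kinetics of human T-47D breast cells read 80 h after dosing, gain-of-signal fitted relative to DMSO. Compounds: 1:4 serial series, top final concentration 100 uM, n = 2.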

[2] = ATG_CRE_CIS: Attagene CIS-FACTORIAL HepG2 Assay for human cAMP Responsive Element (CRE) binding protein 3 (AID 2282926); conditions: HepG2 CRE cis-reporter, Attagene multiplexed mRNA; actives raise or lower the signal
Outline: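 Endogenous transcription factor activity read via CRE-regulated reporter transcripts in transfected HepG2 cells. After 24 h exposure, RNA was reverse-transcribed, amplified, fluorescently labelled and sized by capillary electrophoresis; gain or loss fitted against DMSO.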

[3] = target: CCAAT/enhancer-binding protein beta (Homo sapiens) (UniProt P17676); assay: ATG_C_EBP_CIS: Attagene CIS-FACTORIAL HepG2 Assay for human CCAAT/Enhancer Binding Protein (C/EBP) beta (AID 2282927); conditions: HepG2 Attagene cis-factorial transcription factor reporter; actives raise or lower the signal
Outline: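 Endogenous transcription factor activity in human liver HepG2 cells is inferred from induction of a CEBPB-linked reporter mRNA. Exposure lasts 24 h; activity is fitted in both directions relative to DMSO.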

[4] = ATG_CMV_CIS: Attagene CIS-FACTORIAL HepG2 Assay for human CMV (Internal Marker) (AID 2282928); conditions: HepG2 CMV promoter reporter, transcription factor profiling; actives raise or lower the signal;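 further: endpoint acts as a background internal control marker rather than a target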
Outline: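 Reporter transcripts from transfected HepG2 cells are isolated after 24 h of chemical dosing, reverse-transcribed and amplified. Fragments labeled with 6-FAM are cut with HpaI and quantified by capillary electrophoresis; DMSO defines baseline.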

[5] = ATG_DR4_LXR_CIS: Attagene CIS-FACTORIAL HepG2 Assay for human Liver X Receptor (LXR), DR4 submotif (AID 2282929); conditions: HepG2 Attagene DR4 cis-reporter, mRNA transcription; actives raise or lower the signal
Outline: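 Measures endogenous transcription factor activity via a DR4-driven reporter transcript in human HepG2 cells. Compounds incubated 24 h; mRNA quantified by RT-PCR and capillary electrophoresis, analysed as gain or loss of signal versus DMSO.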

[6] = target: Aryl hydrocarbon receptor (Homo sapiens) (UniProt P35869); assay: ATG_Ahr_CIS: Attagene CIS-FACTORIAL HepG2 Assay for human Aryl Hydrocarbon Receptor (Ahr) (AID 2282930); conditions: HepG2 AhR cis-factorial reporter transcription; actives raise or lower the signal
Outline: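 Transient MRTU transfection of HepG2 → 24 h compound exposure → total RNA, oligo(dT) RT → PCR, 6-FAM extension, HpaI cut → CE fluorescence. DMSO = baseline; bidirectional curve fit.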

[7] = ATG_AP_1_CIS: Attagene CIS-FACTORIAL HepG2 Assay for human Activator Protein 1 (AP-1) (AID 2282931); conditions: HepG2 Attagene cis-factorial AP-1 reporter mRNA; actives raise or lower the signal
Outline: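 Bidirectional concentration-response fitting against DMSO controls. Underlying signal: reporter mRNA from cis-promoter constructs in transiently transfected HepG2, measured after 24 h by RT-PCR and capillary electrophoresis.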

[8] = ATG_AP_2_CIS: Attagene CIS-FACTORIAL HepG2 Assay for human Activator Protein 2 (AP-2) (AID 2282932); conditions: HepG2 AP-2 cis-reporter, Attagene transcription factor profiling; actives raise or lower the signal
Outline: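 Transiently transfected HepG2 cells are exposed to chemical for 24 h. Reporter transcripts are then measured as fluorescence following RT-PCR and capillary separation, and gain- or loss-of-signal is fitted relative to DMSO.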

[9] = ATG_BRE_CIS: Attagene CIS-FACTORIAL HepG2 Assay for human Bone Morphogenetic Protein (BMP) Response Element (BRE) (AID 2282933); conditions: HepG2 BMP response element reporter, Attagene transcription factor profiling; actives raise or lower the signal
Outline: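 HepG2 cells transiently transfected with CIS reporter units (endogenous TF activity, BMP response element), dosed 24 h. Reporter mRNA quantified by RT-PCR, fluorescent labelling and capillary electrophoresis; bidirectional fit vs DMSO baseline.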

[10] = target: Retinoic acid receptor alpha (Homo sapiens) (UniProt P10276); assay: ATG_DR5_RAR_CIS: Attagene CIS-FACTORIAL HepG2 Assay for human Retinoic Acid Receptor Alpha (RARE), DR5 submotif (AID 2282934); conditions: HepG2 Attagene cis-factorial RARE DR5 reporter, mRNA; actives raise or lower the signal;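 on AC50: reporter responds to endogenous RAR alpha beta and gamma in HepG2 not RARA alone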
Outline: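 Transient MRTU transfection of HepG2; 24 h compound treatment; TriZol RNA, oligo(dT) RT, PCR, FAM labelling, capillary electrophoresis. Bidirectional fit vs DMSO. Endogenous TF activity at DR5 RARE.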

Measured: AC50

CCAAT/enhancer-binding protein beta (Homo sapiens), sequence (P17676 whole entry, looked up): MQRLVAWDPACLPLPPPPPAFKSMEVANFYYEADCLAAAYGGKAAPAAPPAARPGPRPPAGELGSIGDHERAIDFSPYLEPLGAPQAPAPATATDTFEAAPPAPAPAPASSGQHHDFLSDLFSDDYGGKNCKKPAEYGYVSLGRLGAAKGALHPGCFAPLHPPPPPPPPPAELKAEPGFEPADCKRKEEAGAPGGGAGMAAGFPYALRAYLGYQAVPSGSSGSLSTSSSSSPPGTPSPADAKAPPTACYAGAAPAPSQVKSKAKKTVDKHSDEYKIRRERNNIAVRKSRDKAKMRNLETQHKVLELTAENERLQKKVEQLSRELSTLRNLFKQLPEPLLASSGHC
Retinoic acid receptor alpha (Homo sapiens), sequence (P10276 whole entry, looked up): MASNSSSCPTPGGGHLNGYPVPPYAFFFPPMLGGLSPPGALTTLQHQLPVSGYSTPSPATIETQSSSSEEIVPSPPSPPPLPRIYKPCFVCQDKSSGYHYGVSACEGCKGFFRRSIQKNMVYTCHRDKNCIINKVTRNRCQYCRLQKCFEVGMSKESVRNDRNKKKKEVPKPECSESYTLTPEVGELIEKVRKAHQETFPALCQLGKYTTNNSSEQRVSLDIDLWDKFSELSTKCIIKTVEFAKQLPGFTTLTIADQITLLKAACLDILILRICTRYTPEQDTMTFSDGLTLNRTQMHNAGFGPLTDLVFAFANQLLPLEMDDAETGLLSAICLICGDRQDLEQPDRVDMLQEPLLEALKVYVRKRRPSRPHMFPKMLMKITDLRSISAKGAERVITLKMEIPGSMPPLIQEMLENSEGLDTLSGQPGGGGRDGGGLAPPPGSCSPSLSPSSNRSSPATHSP
Aryl hydrocarbon receptor (Homo sapiens), sequence (P35869 whole entry, looked up): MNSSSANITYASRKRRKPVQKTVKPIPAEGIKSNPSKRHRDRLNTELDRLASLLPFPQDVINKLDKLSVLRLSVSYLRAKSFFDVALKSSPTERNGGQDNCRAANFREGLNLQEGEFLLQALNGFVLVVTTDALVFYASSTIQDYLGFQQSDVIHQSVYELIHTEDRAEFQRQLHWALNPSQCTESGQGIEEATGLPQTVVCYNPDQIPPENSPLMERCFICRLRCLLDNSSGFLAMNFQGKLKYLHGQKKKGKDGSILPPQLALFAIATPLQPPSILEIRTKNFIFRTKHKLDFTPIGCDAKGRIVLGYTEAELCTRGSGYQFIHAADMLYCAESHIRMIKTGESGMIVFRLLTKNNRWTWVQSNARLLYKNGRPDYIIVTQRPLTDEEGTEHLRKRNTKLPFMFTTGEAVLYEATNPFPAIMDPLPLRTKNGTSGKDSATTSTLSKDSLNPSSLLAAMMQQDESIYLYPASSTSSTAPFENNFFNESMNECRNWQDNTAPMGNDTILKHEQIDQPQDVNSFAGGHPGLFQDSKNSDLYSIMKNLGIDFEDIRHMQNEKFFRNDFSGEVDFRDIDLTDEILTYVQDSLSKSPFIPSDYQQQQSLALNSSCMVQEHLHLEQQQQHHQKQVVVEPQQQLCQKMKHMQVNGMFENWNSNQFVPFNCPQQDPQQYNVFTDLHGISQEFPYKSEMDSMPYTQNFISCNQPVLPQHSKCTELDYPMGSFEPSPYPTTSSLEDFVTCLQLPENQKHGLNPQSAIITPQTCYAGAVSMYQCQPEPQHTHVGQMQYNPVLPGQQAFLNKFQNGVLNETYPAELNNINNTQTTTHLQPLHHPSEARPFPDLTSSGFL

CCCc1ccc(O)c(OC)c1
active: [5] 33.8 µM
inactive: all other assays above

CCCCOC(=O)C(C)CC (stereo not drawn)
inactive: all assays above

CC1=NN(c2ccc(S(=O)(=O)O)cc2)C(=O)C1N=Nc1ccccc1 (stereo not drawn)
active: [6] 10.7 µM
inactive: all other assays above

CC(C)=CCCC(C)=CC#N
inactive: all assays above

CCc1cccc(C)c1N
inactive: all assays above

C=CCOC(=O)c1ccc(C(=O)OCC=C)c(C(=O)OCC=C)c1
inactive: all assays above

CCOC(=O)C1=NOC(c2ccccc2)(c2ccccc2)C1
inactive: all assays above

CC(CCC(=O)O)(c1ccc(O)cc1)c1ccc(O)cc1
active: [1] 13.4 µM
inactive: all other assays above

OCCCc1ccccc1
inactive: all assays above

CCNc1nc(NC(C)(C)C)nc(OC)n1
inactive: all assays above

CCCCCC[C@@H](O)C/C=C\CCCCCCCC(=O)OCC(O)CO (stereo partly drawn)
active: [4] 131 µM | [5] 163 µM | [7] 75.7 µM | [8] 158 µM
not listed: [9]
inactive: all other assays above

CCCC1CCCC(=O)O1 (stereo not drawn)
not listed: [9]
inactive: all other assays above

C=CC(=O)OCCCCCCCC(C)C
active: [2] 77.2 µM | [3] 63.1 µM | [5] 160 µM | [10] 70.5 µM
inactive: all other assays above

CCCCCCC=O
active: [1] 10.9 µM
inactive: all other assays above

c1ccc(-c2nc3ccccc3[nH]2)cc1
inactive: all assays above

Nc1ccc(Cl)c(N)c1
active: [6] 6.09 µM
inactive: all other assays above

N#Cc1ccc(C2CCCc3cncn32)cc1 (stereo not drawn)
active: [1] 0.829 µM
inactive: all other assays above

O=C(Oc1ccccc1)c1ccccc1C(=O)Oc1ccccc1
active: [7] 46.3 µM
inactive: all other assays above

O=C(O)c1ccc2c(c1)C(=O)OC2=O
not listed: [9]
inactive: all other assays above

CCN1CCCC1=O
inactive: all assays above

Cc1ccccc1CCO
inactive: all assays above

CCCCCCOC(=O)CCCCC(=O)OCCCCCC
inactive: all assays above

CC(CC(C)C)=NO
inactive: all assays above

CCOC(=O)[C@H](O)[C@@H](O)C(=O)OCC
inactive: all assays above

CCCC=C(C=O)CC
active: [6] 100 µM
inactive: all other assays above

CC/C=C\C/C=C\C/C=C\CCCCCCCC(=O)OC
inactive: [1] | [2] | [3] | [4]
active: [5] 71.1 µM | [6] 47.6 µM | [7] 70.6 µM | [8] 100 µM | [10] 100 µM

CC1CC(=O)CC(C)(C)C1 (stereo not drawn)
not listed: [7]
inactive: all other assays above

Nc1ncnc2nc[nH]c12
not listed: [8]
inactive: all other assays above

CO[Si](C)(C)OC
active: [6] 0.376 µM
not listed: [9]
inactive: all other assays above

C=C1C[C@H]2[C@@H]3C=C(C)C4=CC(=O)CC[C@]4(C)[C@H]3CC[C@]2(C)[C@@]1(OC(C)=O)C(C)=O
active: [1] 0.00363 µM | [5] 99.7 µM | [7] 63 µM
not listed: [8]
inactive: all other assays above

Cc1cc(C)c(C=O)c(C)c1
active: [10] 3.85 µM
not listed: [9]
inactive: all other assays above

O=C(O)CCCC(=O)O
not listed: [8]
inactive: all other assays above

CC(C)(C)NC(=O)[C@H]1CC[C@H]2[C@@H]3CC[C@H]4NC(=O)C=C[C@]4(C)[C@H]3CC[C@]12C
not listed: [8]
inactive: all other assays above

CCc1cccc(C)c1N(C(=O)CS(=O)(=O)O)C(C)COC (stereo not drawn)
not listed: [9]
inactive: all other assays above

CC(=O)/C=C/C1C(C)=CCCC1(C)C (stereo not drawn)
not listed: [8] | [10]
inactive: all other assays above

NC(=O)Nc1ccccc1
not listed: [9]
inactive: all other assays above

O=C(OCCc1ccccc1)c1ccccc1
not listed: [9]
inactive: all other assays above

CCCCCCCCCCCCCCCCCCOS(=O)(=O)O
active: [1] 10.5 µM | [4] 11.1 µM | [8] 57.3 µM
not listed: [7]
inactive: all other assays above

CCC(C)(O)CCCC(C)C (stereo not drawn)
not listed: [8]
inactive: all other assays above

CC1(C)CC(O)CC(C)(C)N1[O]
active: [4] 26.2 µM | [7] 26.6 µM
not listed: [8]
inactive: all other assays above

CC1(C)[C@@H]2CC[C@@]1(C)C(=O)C2
not listed: [9]
inactive: all other assays above

CCOB(OCC)OCC
not listed: [8]
inactive: all other assays above

CC1(C)C(=O)N(CO)C(=O)N1CO
not listed: [7]
inactive: all other assays above

CCCCC(CC)COC(=O)/C=C/c1ccc(OC)cc1 (stereo not drawn)
not listed: [9]
inactive: all other assays above

CCCCCC1=CCCC1=O
active: [1] 0.106 µM
not listed: [8] | [9]
inactive: all other assays above

COc1ccc(C(=O)/C(Br)=C\C(=O)O)cc1
active: [3] 129 µM | [4] 36 µM | [5] 27.8 µM
not listed: [7]
inactive: all other assays above

CCCCCCOc1ccc(N)cc1
active: [4] 155 µM | [5] 159 µM
not listed: [9]
inactive: all other assays above

C=CC(C)(CCC=C(C)C)OC(=O)C=Cc1ccccc1 (stereo not drawn)
active: [4] 84.2 µM | [5] 27.1 µM | [7] 100 µM
not listed: [9]
inactive: all other assays above

C1CNCCN1
not listed: [7]
inactive: all other assays above

CC(C)C(=O)OCCOc1ccccc1
not listed: [8]
inactive: all other assays above

COC(=O)CC(C)CCC=C(C)C (stereo not drawn)
not listed: [7]
inactive: all other assays above

Nc1nc(N)nc(-c2ccccc2)n1
not listed: [7]
inactive: all other assays above

From PubChem BioAssay (EPA / NIEHS)
